High-throughput results deposited in PubChem BioAssay by several laboratories.
Most compounds without a hit are left out; they make up all but 4.9% or so of the library.
Calb FLC: affects C. albicans growth with fluconazole | C. albicans CaCi-2 (fluconazole-resistant clinical isolate) + fluconazole, Alamar Blue growth, 48 h | 300,000 compounds, 0.57% hits | growth inhibition, % (no concentration beside the values);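 active means growth inhibition above about 58% in most replicates, limit read from the data, passing the limit was not always enough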;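 further: all wells also contain fluconazole at 8 µg/ml as a sub-toxic cotreatment; 0% = median of DMSO wells and 100% = median of geldanamycin control wells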
Mdm2-MdmX inh: human Mdm2/MdmX binding inhibition. SaOS-2 split-luciferase Mdm2/MdmX complementation, luminescence. inhibition, % at 8 µM. 330,000 compounds, 3% hits. AID 485346;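 active means inhibition of at least 50% at 8 µM in the primary screen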
PP1 inh: blocks human PP1-alpha phosphatase, a PP5 counter-screen. inhibition, % at 6.7 µM. purified PP1alpha, OMFP fluorescence. 320,000 compounds, 0.9% hits;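 active means inhibition above the mean inhibition of all tested compounds plus 3 SD, computed separately for each screening campaign, cut at about 15% in these data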
PP5 primary: PP5 (human) phosphatase inhibition. inhibition, % at 6.7 µM. purified PP5c, OMFP substrate fluorescence. P53041. 320,000 compounds, 0.18% hits. AID 1987;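 active means inhibition above the campaign's mean inhibition across all tested compounds plus 3 SD, cut at about 9.5% in these data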;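 further: 0% = DMSO only and 100% = 100 µM cantharidin control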
CSC inhib: cancer stem cell inhibition; cancer stem cell-like cells viability, luminescence; inhibition, % at 7.5 µM; 300,000 compounds, 1.1% hits; in the data active means inhibition above about 75%; tested in HMLE shEcad cells
Beta cell apopt: blocks beta cell apoptosis | INS-1E cytokine-induced death, ATP luminescence, 48 h; percent of positive-control rescue, neutral wells zero | protection from apoptosis, % (test concentration not listed) | 300,000 compounds, 0.8% hits;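 active means Every replicate reaches about 75%, or at least half do and their mean reaches it too, limit read from the data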;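 further: 0% = cytokine-treated negative control wells and 100% = positive control rescue; higher means more ATP so stronger rescue from cytokine killing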
Mdm2 MdmX conf: confirmation of human Mdm2/MdmX interaction inhibitors. shares compounds with Mdm2-MdmX inh. 10,000 compounds, 55% hits. Mdm2-MdmX binding, luminescent assay. inhibition, % at 8 µM; in the data active means inhibition above about 40%
FLuc counter: full-length luciferase inhibition in Mdm2/MdmX counter-screen | shares compounds with Mdm2-MdmX inh | SaOS-2 full-length luciferase counterscreen, luminescence | inhibition, % at 8 µM | 6,200 compounds, 77% hits;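 active means mean inhibition at 8 µM reaching about 37%, which flags the compound as non-specific, limit read from the data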;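 further: p53-null SaOS-2 cells with luciferase driven by a doxycycline-inducible promoter; compound on cells about two nights before reading with doxycycline added after day one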
* hit, by the source's call; . = no result shown.

SMILES | Calb FLC | Mdm2-MdmX inh | PP1 inh | PP5 primary | CSC inhib | Beta cell apopt | Mdm2 MdmX conf | FLuc counter
O=C(N[C@@H]1C/C=C\C[C@H](CC(=O)N(CCO)Cc2ccccc2)C(=O)N[C@@H](Cc2ccccc2)COC1=O)OCC1c2ccccc2-c2ccccc21 | . | 93* | . | . | 40 | 1 | 43* | 59*
COc1ccc(NC(=O)c2cccc([N+](=O)[O-])c2)cc1 | -8 | -22 | -4 | 2 | -10 | 3 | . | .
COC(=O)c1cccc(NS(=O)(=O)c2ccc(OC)c(C(=O)N3CCOCC3)c2)c1C | 7 | 11 | 5 | -3 | 7 | 8 | . | .
CN(C)/C=C/C(=O)c1ccc(N2CCN(c3ncc(C(F)(F)F)cc3Cl)CC2)cc1 | 21 | 92* | 8 | 3 | 26 | 0 | 1 | .
COc1ccc(OC)c2sc(N(CCN(C)C)C(=O)c3ccc4ccccc4c3)nc12 | -21 | 34 | -2 | 2 | 2 | 2 | . | .
COC(=O)c1cn[nH]c1NC(=S)Nc1ccc(C)cc1Cl | 18 | 52* | -5 | 5 | -8 | 7 | -12 | .
O=C1C=C(c2ccc(C(=O)O)cc2)C[C@@H](c2ccc3c(c2)OCO3)C1 | . | -31 | -6 | 2 | 9 | -1 | . | .
COc1ccc(-c2ccc(C#N)c(SCC(=O)NCCc3ccccc3)n2)cc1OC | . | -2 | 6 | 1 | 7 | 8 | . | .
CC(C)(C)c1nnc(NC(=O)CCS(=O)(=O)Cc2ccccc2)s1 | 70 | 24 | 3 | 0 | -10 | -17 | . | .
Cc1ccc(C)c2sc(NC(=O)c3nc4ccccc4s3)nc12 | 4 | 58* | -5 | -1 | 0 | 13 | 23 | .
Cn1c(=O)c(C(=O)NCCO)c(O)c2ccccc21 | 3 | 42 | 1 | 4 | -5 | -6 | . | .
COC(=O)c1ccc(C)c(NC(=O)c2c(-c3ccccc3)noc2C)c1 | -5 | -2 | 0 | -2 | -6 | 6 | . | .
CCCCN(C(=O)Cc1ccc2c(c1)OCCO2)c1c(N)n(CCC)c(=O)[nH]c1=O | . | 12 | -1 | -1 | . | 4 | . | .
COc1cccc(NC(=O)C2CCC(CNS(=O)(=O)c3cccs3)CC2)c1 (stereo not drawn) | -19 | 10 | -4 | 3 | 5 | . | . | .
COc1ccc(/C=C/C(=O)Nc2sc(Cc3ccccc3)c(C)c2C(N)=O)cc1 | 1 | 64* | -1 | 0 | 9 | 2 | 34 | 114*
O=Cc1ccc(Sc2nnc(-c3ccccc3)o2)c([N+](=O)[O-])c1 | 30 | 23 | 14 | 1 | 45 | -8 | . | .
O=C(CCCN1C(=O)/C(=C/c2cccc(Br)c2)SC1=S)Nc1ccccn1 | 14 | 69* | 2 | 0 | 44 | -21 | 84* | 31
Cc1cccc(NC(=O)c2cc3n(n2)C(C(F)(F)F)CC(c2ccc4c(c2)OCO4)N3)c1 (stereo not drawn) | -35 | 51* | 9 | 5 | -1 | . | 75* | 47*
O=C(NCCCN1CCCCCC1)c1cc2c(=O)oc3ccccc3c2s1 | -11 | 27 | 5 | 2 | -21 | -8 | . | .
COc1ccccc1NC(=O)c1sc2ncn(Cc3ccc(C)cc3)c(=O)c2c1C | -6 | 55* | 0 | 2 | -8 | 7 | -7 | .
CC1CCCCN1CCNC(=O)c1ccc2c(=O)n(Cc3ccc(Cl)cc3)c(=S)[nH]c2c1 (stereo not drawn) | 28 | 78* | 3 | -2 | -12 | 5 | 32 | .
CC(C)(C)C(=O)/C(=C\c1ccc([N+](=O)[O-])cc1)n1cncn1 | 107* | 99* | 2 | 1 | 119* | 112* | 100* | 2
CC(C(=O)NCCc1ccc(F)cc1)N1CCN(Cc2ccccc2)CC1 (stereo not drawn) | -1 | 5 | 0 | 1 | -6 | 0 | . | .
Cc1ccccc1OCC(=O)Nc1ccccc1NC(=O)c1ccco1 | -1 | 5 | -5 | 1 | -12 | . | . | .
O=C(NNC(=O)C1CCN(S(=O)(=O)c2ccccc2C(F)(F)F)CC1)c1ccccc1O | -14 | 53* | -10 | -3 | -9 | 11 | 53* | 51*
